We go through eight molecules from PubChem BioAssay (Tox21).

The target in test [1] is Thyrotropin receptor (Homo sapiens) (UniProt P16473). As to the kind of experiment: qHTS assay to identify small molecule antagonists of the thyroid stimulating hormone receptor (TSHR) signaling pathway (AID 1259385; calls by dose curve; note: nearly all actives have a fitted effect of over 20% in size). In short, it runs like this: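 TSHR-HEK293 cells were plated and held 18 h at 37C/5% CO2, then given compound plus Ro20-1724 and stimulated with TSH at 1.5 ng/mL final. After 30 min at room temperature, cAMP was detected with cAMP-d2/anti-cAMP-cryptate (1 h) by fluorescence.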
Thyrotropin receptor (Homo sapiens), sequence (P16473 whole entry, looked up): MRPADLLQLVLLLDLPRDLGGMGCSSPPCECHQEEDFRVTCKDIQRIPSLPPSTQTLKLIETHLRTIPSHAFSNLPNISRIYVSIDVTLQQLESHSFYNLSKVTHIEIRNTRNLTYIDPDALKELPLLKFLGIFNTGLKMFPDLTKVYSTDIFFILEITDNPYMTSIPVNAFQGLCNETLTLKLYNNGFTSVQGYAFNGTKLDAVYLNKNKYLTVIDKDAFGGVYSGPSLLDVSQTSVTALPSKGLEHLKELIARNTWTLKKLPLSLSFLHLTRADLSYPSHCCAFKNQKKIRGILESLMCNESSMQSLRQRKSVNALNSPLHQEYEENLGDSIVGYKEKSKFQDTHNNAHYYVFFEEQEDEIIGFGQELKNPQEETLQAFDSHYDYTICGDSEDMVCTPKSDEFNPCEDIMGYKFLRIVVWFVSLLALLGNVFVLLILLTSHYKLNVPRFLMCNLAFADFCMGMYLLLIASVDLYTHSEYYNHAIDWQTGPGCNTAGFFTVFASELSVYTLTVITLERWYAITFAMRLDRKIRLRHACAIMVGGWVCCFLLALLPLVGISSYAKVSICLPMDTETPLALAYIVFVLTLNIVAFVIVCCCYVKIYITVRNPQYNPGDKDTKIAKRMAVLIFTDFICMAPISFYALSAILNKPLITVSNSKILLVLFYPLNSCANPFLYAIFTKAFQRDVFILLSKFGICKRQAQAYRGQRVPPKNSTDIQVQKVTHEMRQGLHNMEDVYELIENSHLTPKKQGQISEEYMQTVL

Test [2] concerns the target Progesterone receptor (Homo sapiens) (UniProt P06401). As to the kind of experiment: qHTS assay to identify small molecule agonists of the progesterone receptor (PR) signaling pathway (AID 1346784; calls by dose curve; note: nearly all actives have a fitted effect of over 30% in size). An outline of the steps: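 The screen uses PR-UAS-bla HEK 293T cells in charcoal-stripped serum (2%). Compounds are applied for 16 hr at 37C after a 6 hr pre-incubation, and reporter activity is detected with a FRET beta-lactamase substrate after 2 hr at room temperature.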

Test [3] shares this target. As to the kind of experiment: qHTS assay to identify small molecule antagonists of the progesterone receptor (PR) signaling pathway (AID 1346795; active = well fitted inhibition curve with a large enough effect in the signal ratio in the repeat runs, not every such curve was filed as active; the % refers to the signal ratio; note: potency is the fitted concentration of half-maximal effect). An outline of the steps: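 After 6 hr plating at 37C in 2% stripped-serum medium, PR-UAS-bla HEK293T cells got compounds, then 1 nM R5020. Sixteen hours later, LiveBLAzer substrate was applied for 2 hr at room temperature and fluorescence was recorded.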

A short description of test [4]: qHTS assay to identify small molecule antagonists of the progesterone receptor (PR) signaling pathway - cell viability counter screen (AID 1346798). Note: series mostly up to about 92 µM; nearly all actives have a fitted effect of over 50% in size. An outline of the steps: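 Viability was determined by ATP-based luminescence (CellTiter-Glo) in PR-UAS-bla HEK293T cells cultured in 2% charcoal-stripped serum and incubated 16 hr with compounds under R5020 stimulation.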

Test [5] is described as follows: qHTS assay to identify small molecule agonists of the progesterone receptor (PR) signaling pathway - cell viability counter screen (AID 1346799; calls by dose curve; note: nearly all actives have a fitted effect of over 45% in size). In short, it runs like this: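 Viability was scored by ATP luminescence (CellTiter-Glo, 30 min, room temperature) in the same wells used for the reporter readout, after 16 hr compound exposure of PR-UAS-bla HEK293T cells.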

A short description of test [6]: qHTS assay to identify small molecule antagonists of the TGF-beta/Smad signaling pathway - cell viability counter screen (AID 1346824). Note: nearly all actives have a fitted effect of over 50% in size. In short, it runs like this: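 SBE-bla HEK 293T cells were plated overnight at 37 C, then given compounds in DMSO plus TGF-beta1 (added as 0.25 ng/mL solution) for 5 hr. After the bla read, CellTiter-Glo was added to the same wells and luminescence read after 30 min at room temperature.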

Test [7] is described as follows: qHTS assay to identify small molecule agonists of the TGF-beta/Smad signaling pathway - cell viability counter screen (AID 1346829). Note: top concentration of the series differs between compounds; nearly all actives have a fitted effect of over 45% in size. In short, it runs like this: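 CellTiter-Glo luminescence readout; SBE-bla HEK 293T cells, overnight plating, compound 5 hr at 37 C/5% CO2, then bla substrate 2 hr RT, then CellTiter-Glo 30 min RT.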
Test [8] can be described thus: qHTS assay to identify small molecule agonists of the TGF-beta/Smad signaling pathway (AID 1346859; active = well fitted activation curve with a large enough effect in the signal ratio in the repeat runs, not every such curve was filed as active; the % refers to the signal ratio; note: series mostly up to about 77 µM). An outline of the steps:
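Dual-wavelength fluorescence (460/530 nm emission) quantified beta-lactamase expression under the Smad binding element in HEK 293T cells following 5 hr compound treatment at 37 C.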

The target of test [9] is Thyrotropin-releasing hormone receptor (Homo sapiens) (UniProt P34981). As to the kind of experiment: qHTS assay to identify small molecule antagonists of the thyrotropin-releasing hormone receptor (TRHR) signaling pathway (AID 1346877; active = well fitted inhibition curve with a large enough effect in the repeat runs, not every such curve was filed as active; note: series mostly up to about 51 µM). An outline of the steps:
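In this cell-based calcium flux format, HEK293 cells expressing TRHR received test compound for 5 min before the agonist TRH (1 nM final). Dye loading lasted 2 h at 37 °C.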

Test [10] shares this target. The experiment in a line: qHTS assay to identify small molecule agonists of the thyrotropin-releasing hormone receptor (TRHR) signaling pathway (AID 1346891; calls by dose curve; note: series mostly up to about 58 µM). In short, it runs like this:
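Kinetic fluorescence (3 min, 1 s intervals) reported intracellular calcium after compound transfer onto TRHR-Hek293 cells pre-loaded with dye for 2 h at 37 °C.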

Test [11] is described as follows: Human pregnane X receptor (PXR) small molecule agonists, qHTS cell viability counter screen (AID 1346977). Note: nearly all actives have a fitted effect of over 50% in size. An outline of the steps: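 HepG2 cells stably carrying the PXR-Luc reporter are cultured with 5% charcoal-stripped FBS and treated with compounds for 24hr. CellTiter-Fluor is added at 23hr and fluorescence is read after 1hr.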
Test [12] can be described thus: Caspase-3/7 induction in CHO-K1 cells by small molecules, qHTS cell viability counter screen (AID 1346979). Note: nearly all actives have a fitted effect of over 35% in size. Note: potency is the fitted concentration of half-maximal effect. In short, it runs like this: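 Seeding: 1,500 CHO-K1 cells/well. Rest: 5hr, 37C. Treatment: compounds in DMSO, 16hr. Read: CellTiter-Fluor, 1hr, fluorescence.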
Test [13] is described as follows: Caspase-3/7 induction in CHO-K1 cells by small molecules, qHTS assay (AID 1346980). Note: nearly all actives have a fitted effect of over 15% in size. An outline of the steps: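 Wild-type cells were seeded at 1,500 per well and settled 5 hr at 37 C, 5% CO2, then exposed to DMSO-dissolved compounds for 17 hr. Caspase-Glo 3/7 reagent was added, and luminescence was read after 30min at room temperature.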
Test [14] can be described thus: Caspase-3/7 induction in HepG2 cells by small molecules, qHTS cell viability counter screen (AID 1346981). Note: series mostly up to about 92 µM; nearly all actives have a fitted effect of over 30% in size. An outline of the steps:
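Counter screen for cytotoxicity: HepG2 exposed 16 hr to compounds, then CellTiter-Fluor viability signal (fluorescence, 1 hr reagent incubation).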

The target of test [15] is Nuclear receptor subfamily 1 group I member 2 (Homo sapiens) (UniProt O75469). As to the kind of experiment: Human pregnane X receptor (PXR) small molecule agonists, qHTS assay (AID 1346982). Note: nearly all actives have a fitted effect of over 35% in size. Note: potency is the fitted concentration of half-maximal effect. In short, it runs like this: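 Luminescence (ONE-Glo, 30 min RT) after 24 hr compound exposure of PXR-Luc HepG2 cells; cells rested 5 hr post-plating in 5% charcoal-stripped FBS medium.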
Nuclear receptor subfamily 1 group I member 2 (Homo sapiens), sequence (O75469 whole entry, looked up): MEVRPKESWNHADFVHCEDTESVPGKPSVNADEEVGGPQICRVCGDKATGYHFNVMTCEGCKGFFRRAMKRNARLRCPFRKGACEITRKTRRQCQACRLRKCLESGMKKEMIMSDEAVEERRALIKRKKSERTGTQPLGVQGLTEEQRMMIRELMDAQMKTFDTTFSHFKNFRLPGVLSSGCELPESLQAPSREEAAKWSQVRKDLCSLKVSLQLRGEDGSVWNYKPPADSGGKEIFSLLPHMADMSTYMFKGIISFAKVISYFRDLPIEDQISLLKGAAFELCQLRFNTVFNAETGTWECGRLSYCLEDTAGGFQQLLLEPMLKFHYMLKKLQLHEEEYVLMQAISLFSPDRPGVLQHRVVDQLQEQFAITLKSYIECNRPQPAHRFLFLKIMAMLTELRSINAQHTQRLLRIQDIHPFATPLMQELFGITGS

A short description of test [16]: Caspase-3/7 induction in HepG2 cells by small molecules, qHTS assay (AID 1346978). Note: nearly all actives have a fitted effect of over 15% in size. An outline of the steps:
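Wild-type HepG2 cells (2,000/well) were settled 5 h at 37 C, 5% CO2, then exposed to compounds in DMSO for 17 h. Caspase-3/7 activity was read by luminescence 30 min after adding Caspase-Glo 3/7 reagent at room temperature.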

Test [17] concerns the target Nuclear receptor subfamily 1 group I member 2 (Rattus norvegicus) (UniProt Q9R1A7). The experiment in a line: Rat pregnane X receptor (rPXR) activation by small molecules, qHTS assay (AID 1346983). Note: nearly all actives have a fitted effect of over 20% in size. Particulars: rPXR luciferase reporter cells, One-Glo luminescence, 24 h; hits give high values. In short, it runs like this:
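Cell-based rPXR luciferase reporter assay, 2,000 cells per well, rested 5hr at 37 C before compound addition in DMSO, then 24 hr at 37 C. One-Glo reagent was added and luminescence read after 30 min at room temperature.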

For test [18], the target named is Nuclear receptor subfamily 1 group I member 2 (Homo sapiens) (UniProt O75469). The experiment in a line: CYP3A4 induction through human pregnane X receptor (PXR) by small molecules, qHTS assay (AID 1346984). Note: nearly all actives have a fitted effect of over 40% in size. In short, it runs like this:
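DPX-2 reporter cells; 24h cpd, 37C; Luciferin-IPA 3uM final x3h; One-Glo 30 min RT; lumi read.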

Test [19] has the same target. As to the kind of experiment: Human pregnane X receptor (PXR) activation by small molecules, qHTS assay (AID 1346985). Note: nearly all actives have a fitted effect of over 40% in size. An outline of the steps: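 DPX-2 cells (HepG2 co-transfected with a PXR response element and a CYP3A4-promoter luciferase construct) were seeded at 2,000 per well, rested 5 hr at 37C, then exposed to DMSO-dissolved compounds for 24 hr. Activation was read as luciferase luminescence.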

Test [20] can be described thus: qHTS assay to identify small molecule agonists of the estrogen receptor alpha (ER-alpha) signaling pathway in the presence of an antagonist - cell viability counter screen (AID 1259386).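 Note: series mostly up to about 92 µM; cells exposed to compounds for 22 h at 37 °C before the viability read; nearly all actives have a fitted effect of over 30% in size.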 In short, it runs like this: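 Fluorescent CellTiter-Fluor viability signal from VM7Luc4E2 cells, with the reagent added during the final hour of a 22hr compound exposure at 37C in the presence of 10.0nM ICI-182,780.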

SMILES strings stand for the structures. Where “and” joins values, the source holds several entries; their conditions need not be identical. Equal entries are not always repeated. Values without a mark were called inactive. Records with an inconclusive call do not appear. Calls of active or inactive are those of the source. Unless noted, calls come from the whole dose curve; as a rule, active = well fitted curve in the direction sought with a large enough effect in the repeat runs; inconclusive = weak or mixed curves; inactive = no such curve, though single readings can be large; an effect the other way counts as inactive or inconclusive.
% is set by controls: 0 for no effect and ±100 for the full control effect.

Thyrotropin-releasing hormone receptor (Homo sapiens), sequence (P34981 whole entry, looked up): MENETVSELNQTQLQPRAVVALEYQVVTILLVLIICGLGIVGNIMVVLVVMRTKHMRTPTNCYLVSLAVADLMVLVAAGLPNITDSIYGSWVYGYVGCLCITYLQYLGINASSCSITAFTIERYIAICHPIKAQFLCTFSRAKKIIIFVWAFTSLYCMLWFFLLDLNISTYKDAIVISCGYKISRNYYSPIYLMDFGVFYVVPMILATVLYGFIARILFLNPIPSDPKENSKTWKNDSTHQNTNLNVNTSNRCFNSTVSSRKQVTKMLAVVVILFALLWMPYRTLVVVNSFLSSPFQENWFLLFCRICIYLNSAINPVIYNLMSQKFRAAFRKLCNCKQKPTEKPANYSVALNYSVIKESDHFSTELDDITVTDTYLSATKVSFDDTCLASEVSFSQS
Nuclear receptor subfamily 1 group I member 2 (Rattus norvegicus), sequence (Q9R1A7 whole entry, looked up): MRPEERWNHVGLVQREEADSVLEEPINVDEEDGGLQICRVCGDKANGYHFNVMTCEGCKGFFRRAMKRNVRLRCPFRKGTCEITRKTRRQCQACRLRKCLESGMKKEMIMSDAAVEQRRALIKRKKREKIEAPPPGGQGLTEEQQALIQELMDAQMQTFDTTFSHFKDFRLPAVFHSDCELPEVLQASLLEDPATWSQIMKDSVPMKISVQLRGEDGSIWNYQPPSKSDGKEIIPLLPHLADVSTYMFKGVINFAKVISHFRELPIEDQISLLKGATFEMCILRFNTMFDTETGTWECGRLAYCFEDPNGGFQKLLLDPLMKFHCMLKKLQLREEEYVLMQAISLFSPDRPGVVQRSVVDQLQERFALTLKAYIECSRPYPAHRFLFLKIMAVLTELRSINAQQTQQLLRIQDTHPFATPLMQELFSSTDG
Progesterone receptor (Homo sapiens), sequence (P06401 whole entry, looked up): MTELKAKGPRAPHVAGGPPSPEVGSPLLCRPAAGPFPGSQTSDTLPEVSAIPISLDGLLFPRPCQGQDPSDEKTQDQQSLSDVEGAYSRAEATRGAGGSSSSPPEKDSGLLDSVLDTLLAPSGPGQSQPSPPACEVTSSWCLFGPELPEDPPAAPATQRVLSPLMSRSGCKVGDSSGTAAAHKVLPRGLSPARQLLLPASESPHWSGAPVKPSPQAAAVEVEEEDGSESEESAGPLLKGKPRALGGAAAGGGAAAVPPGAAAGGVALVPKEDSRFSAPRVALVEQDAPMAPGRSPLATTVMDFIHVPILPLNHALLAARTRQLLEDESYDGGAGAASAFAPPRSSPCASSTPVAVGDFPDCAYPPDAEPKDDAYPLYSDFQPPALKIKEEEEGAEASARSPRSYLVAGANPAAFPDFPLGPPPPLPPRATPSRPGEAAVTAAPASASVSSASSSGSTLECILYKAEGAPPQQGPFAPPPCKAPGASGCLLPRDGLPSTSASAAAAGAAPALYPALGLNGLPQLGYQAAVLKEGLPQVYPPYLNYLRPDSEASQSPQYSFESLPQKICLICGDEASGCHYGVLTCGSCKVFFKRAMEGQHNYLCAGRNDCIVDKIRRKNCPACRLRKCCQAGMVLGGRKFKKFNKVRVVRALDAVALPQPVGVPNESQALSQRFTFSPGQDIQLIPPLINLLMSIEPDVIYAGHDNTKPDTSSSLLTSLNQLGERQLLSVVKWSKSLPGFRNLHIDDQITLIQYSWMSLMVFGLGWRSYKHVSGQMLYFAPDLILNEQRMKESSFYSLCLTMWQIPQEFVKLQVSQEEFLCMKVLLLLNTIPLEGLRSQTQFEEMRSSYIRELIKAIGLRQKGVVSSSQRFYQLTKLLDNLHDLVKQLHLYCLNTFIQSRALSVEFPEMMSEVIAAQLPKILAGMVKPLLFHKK

Turning to `CC(C)NC(=O)NC(C)C`, the Potency entry in test [1], in test [2], in [3], in test [4], in test [5] and in test [6] was “inactive” throughout. For the same molecule, the Potency result in [11], in test [12], in [14] and in test [15] was “inactive” in each case. For the same molecule, the result in test [7], in [8], in test [9], in test [10] and in test [13] was inactive.
Take `CC(C)(C)c1ccc(O)c(O)c1`: the Potency result in test [1], in [2], in [6], in [11] and in [16] was “inactive” in each case. Moreover, the Potency in [3] was 50.2 µM (active) and 44.5 µM (active); in test [12], 63.2 µM (active) and 57.7 µM (active); in test [15], 63.2 µM (active) and 27.3 µM (active). Also, the molecule was classed as inactive in test [7], in [8], in test [9], in test [10] and in [13].
As for `CCOC(=O)Nc1ccc(NCc2ccc(F)cc2)nc1N`, the Potency entry in test [1], in [2], in test [3], in [4], in test [5] and in test [6] was “inactive” throughout. Moreover, the Potency entry in [11], in [16], in test [12], in test [14], in test [15] and in test [18] was “inactive” throughout. Moreover, the outcome in test [7], in [8] and in [13] was inactive. Also, in [17], the max activation is 1.97%.
Take `Cc1cc2c(cc1S(N)(=O)=O)S(=O)(=O)CCC2`: the Potency result in test [1], in test [2], in test [4], in test [5], in test [6] and in test [11] was “inactive” each time. For the same molecule, the Potency result in test [16], in [12], in test [14], in test [15], in [18] and in test [19] was “inactive” throughout. Besides, the molecule was classed as inactive in [7], in [8], in test [9], in test [10] and in test [13]. The max activation in [17] was -2.16%.
For `COC(=O)c1cc(C(=O)OC)cc(S(=O)(=O)O)c1`, the Potency result in test [1], in test [2], in test [5], in test [6], in test [11] and in test [16] was “inactive” throughout. Moreover, the Potency entry in test [12], in [14] and in test [15] was “inactive” throughout. For the same molecule, the molecule was called inactive in test [7], in test [8], in test [9], in [10] and in test [13].
With `CCCN1CCCC[C@H]1C(=O)Nc1c(C)cccc1C`, the Potency entry in test [1], in [4], in test [5], in [6], in [16] and in [12] was “inactive” in each case. Further, the Potency result in [14] was “inactive”. Further, the molecule was called inactive in test [7], in test [8], in [9], in test [10] and in test [13]. In addition, in [17], the max activation is 0.29%.
As to `CC(C)NCCCC1(C(N)=O)c2ccccc2-c2ccccc21`, the Potency entry in test [1], in test [2], in test [3], in test [4], in test [5] and in [6] was “inactive” in each case. For the same molecule, the Potency result in [11], in test [16], in test [12] and in [14] was “inactive” each time. Further, the molecule was called inactive in test [7], in [8], in [9], in [10] and in test [13]. In addition, in [15], the Potency was 23.7 µM (active).
Turning to `C=CCCCCCCCCC=O`, the Potency result in [1], in test [20], in test [6], in test [11], in test [16] and in [12] was “inactive” throughout. The Potency entry in [14] and in [15] was “inactive” throughout. Also, the result in [7], in test [8] and in test [13] was inactive.
